Hit rate of the full screen: of about 310,000 compounds, about 14,000 (4.5%) showed an effect of 50% or more. The effect is printed as a negative number. The sample as a whole holds a higher share of strong results than the screen did.
Biological target: human ether-à-go-go-related gene (hERG) potassium channel (human, UniProt Q12809)
Test: primary screen, population patch clamp on CHO cells stably expressing hERG; higher = less effect of the substance
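Note: peak tail current of the secondary pulse compared with the same well before compound.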

Sequence of human ether-à-go-go-related gene (hERG) potassium channel (Q12809 whole entry, looked up): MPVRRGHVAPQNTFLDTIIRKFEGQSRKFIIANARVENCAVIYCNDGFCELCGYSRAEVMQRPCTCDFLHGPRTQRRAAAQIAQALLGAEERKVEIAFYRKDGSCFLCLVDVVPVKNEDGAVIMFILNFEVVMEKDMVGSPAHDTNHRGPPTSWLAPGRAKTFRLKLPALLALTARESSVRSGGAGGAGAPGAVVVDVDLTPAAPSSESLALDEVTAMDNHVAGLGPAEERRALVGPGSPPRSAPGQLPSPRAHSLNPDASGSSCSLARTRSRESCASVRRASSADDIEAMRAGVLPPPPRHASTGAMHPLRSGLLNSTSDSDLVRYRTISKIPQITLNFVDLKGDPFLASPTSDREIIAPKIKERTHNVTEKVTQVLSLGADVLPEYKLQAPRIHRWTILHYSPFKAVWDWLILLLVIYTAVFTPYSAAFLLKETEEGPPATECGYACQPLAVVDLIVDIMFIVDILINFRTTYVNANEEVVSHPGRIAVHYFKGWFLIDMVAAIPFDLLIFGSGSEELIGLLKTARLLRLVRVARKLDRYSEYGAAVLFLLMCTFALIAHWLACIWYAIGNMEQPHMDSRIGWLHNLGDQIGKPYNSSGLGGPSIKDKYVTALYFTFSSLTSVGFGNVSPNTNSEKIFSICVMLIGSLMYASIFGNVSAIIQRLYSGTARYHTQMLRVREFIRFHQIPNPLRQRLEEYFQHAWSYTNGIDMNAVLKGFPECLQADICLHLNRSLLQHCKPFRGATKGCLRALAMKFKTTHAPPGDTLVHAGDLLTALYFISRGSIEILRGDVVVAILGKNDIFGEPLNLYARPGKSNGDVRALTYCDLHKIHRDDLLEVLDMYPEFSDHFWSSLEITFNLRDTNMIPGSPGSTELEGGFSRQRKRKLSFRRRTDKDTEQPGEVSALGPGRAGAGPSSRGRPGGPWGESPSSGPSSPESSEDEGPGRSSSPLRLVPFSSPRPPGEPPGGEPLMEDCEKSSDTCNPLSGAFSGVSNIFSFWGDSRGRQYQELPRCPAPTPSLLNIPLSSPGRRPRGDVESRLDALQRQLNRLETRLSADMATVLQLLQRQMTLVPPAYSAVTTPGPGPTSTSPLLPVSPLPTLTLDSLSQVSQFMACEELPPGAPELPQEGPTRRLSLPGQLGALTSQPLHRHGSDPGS

Going from `Cc1cc(C(=O)CSc2nn3c(=O)c(C(C)(C)C)nnc3s2)c(C)n1C` to `Cc1ccc(SCC(=O)NC(=O)NCCC(C)C)c(C)c1`, the “hERG current change (%, negative = inhibition) at 10uM” value falls from 9.61% to -1.09%.

First: COc1ccc(NC(=S)NCCc2ccc(F)cc2)c(OC)c1
Second: Cn1c(-c2ccc(F)cc2)cnc1NCc1ccc(F)cc1
The “hERG current change (%, negative = inhibition) at 10uM” value of the first is higher: -19.4% for the first, -40.7% for the second.

First: O=C1c2cccc3c([N+](=O)[O-])ccc(c23)C(=O)N1c1ccccn1
Second: O=C1c2ccccc2C(=O)N1CN(C(=O)COc1ccc(Cl)cc1Cl)c1cccc(F)c1
The “hERG current change (%, negative = inhibition) at 10uM” value of the first is higher: 7.95% for the first, 1.4% for the second.

Going from `O=C(Cc1cccs1)NNC(=S)NC(=O)c1ccc(F)c(F)c1` to `O=C(NC(=S)NN1CCCCC1c1cccnc1)c1ccc(Cl)cc1Cl` (stereo not drawn), the “hERG current change (%, negative = inhibition) at 10uM” value falls from 12.2% to -6.98%.

Compared with `C=CCNC(=O)CN1CCC(c2nc3ccccc3[nH]2)CC1`, `CCCNC(=O)CN1CCC(c2nc3ccccc3[nH]2)CC1` is higher in “hERG current change (%, negative = inhibition) at 10uM” value: 7.7% for the first, 15.6% for the second.

Going from `CC(C)NC(=O)CN1CCC(c2nc3ccccc3[nH]2)CC1` to `CC(C)N(C(=O)CN1CCC(c2nc3ccccc3[nH]2)CC1)C(C)C`, the “hERG current change (%, negative = inhibition) at 10uM” value rises from -8.64% to -4.13%.

Compared with `Cc1ccc2nc(C3CCN(CC(=O)Nc4ccc5c(c4)OCCO5)CC3)[nH]c2c1`, `O=C(CN1CCC(c2nc3ccccc3[nH]2)CC1)Nc1ccc2c(c1)OCO2` is lower in “hERG current change (%, negative = inhibition) at 10uM” value: -50.6% for the first, -53.1% for the second.

Compared with `Cc1ccc2nc(SCC(=O)Nc3ccc4c(c3)OCCO4)[nH]c2c1`, `Cc1ccc2nc(-c3ccc(SCC(=O)Nc4ccc5c(c4)OCCO5)nc3)[nH]c2c1` is lower in “hERG current change (%, negative = inhibition) at 10uM” value: 4.73% for the first, -5.51% for the second.

Compared with `O=C(CN1CCC(c2nc3ccccc3[nH]2)CC1)NCc1ccc2c(c1)OCO2`, `O=C(C1=C[C@@H](C2CC2)C[C@@H](OCc2ccc(CO)cc2)O1)N1CCN(Cc2ccc3c(c2)OCO3)CC1` is higher in “hERG current change (%, negative = inhibition) at 10uM” value: -84.3% for the first, -51.7% for the second.

Going from `CCN1CCN(Cc2ccc(NC(=O)c3cc(NC(=O)c4ccc5n[nH]nc5c4)cc(OC)c3)cc2C(F)(F)F)CC1` to `CCN1CCN(c2c(Cl)cccc2NC(=O)c2cc3ccccc3o2)CC1`, the “hERG current change (%, negative = inhibition) at 10uM” value falls from 21.1% to -23.4%.

Compared with `CC(C(=O)OCC(=O)c1ccccc1)N1C(=O)C2C3CCC(C3)C2C1=O` (stereo not drawn), `O=C(NC(=O)N1CCOCC1)c1ccccc1` is lower in “hERG current change (%, negative = inhibition) at 10uM” value: 10.5% for the first, 8.08% for the second.

Compared with `c1ccc(OCCCn2nnc(-c3ccc(N4CCOCC4)cc3)n2)cc1`, `COc1cccc(C=Nc2ccc(N3CCOCC3)cc2)c1O` is higher in “hERG current change (%, negative = inhibition) at 10uM” value: 15.4% for the first, 17.9% for the second.

Going from `COc1ccc(NC(=O)CN(C)S(=O)(=O)c2cccc3nsnc23)cc1OC` to `COc1cc(OC)c(NC(=O)CCNC(=O)Cn2cnc3ccccc3c2=O)cc1Cl`, the “hERG current change (%, negative = inhibition) at 10uM” value rises from -10.3% to -0.133%.

Going from `CCc1ccc(N(CC(=O)NC2CCCCC2)C(=O)CNC(=O)c2ccco2)cc1` to `O=C(O)CCC(=O)Nc1sc2c(c1C(=O)NC1CCCC1)CCCC2`, the “hERG current change (%, negative = inhibition) at 10uM” value rises from -13.6% to 5.76%.

Compared with `CC(C)c1ccc(N2C(=NC(=O)C3CCCO3)SC3CS(=O)(=O)CC32)cc1` (stereo not drawn), `CC(=O)N1c2ccc(Cl)cc2C2OCCC2C1c1ccco1` (stereo not drawn) is higher in “hERG current change (%, negative = inhibition) at 10uM” value: -9.87% for the first, 9.11% for the second.

First: COc1cccc(S(=O)(=O)Nc2ccc(C(=O)NCc3ccco3)cc2)c1
Second: CCc1nnc(NS(=O)(=O)c2ccc(NC(=O)/C=C/c3ccc(F)cc3)cc2)s1
The “hERG current change (%, negative = inhibition) at 10uM” value of the first is lower: 3.01% for the first, 8.28% for the second.

Going from `Cn1c(-c2ccc(F)cc2)cnc1NCc1ccccc1` to `Cn1c(-c2ccc(F)cc2)cnc1NCc1ccc(C#N)cc1`, the “hERG current change (%, negative = inhibition) at 10uM” value falls from -46.7% to -73.7%.

First: Cn1c(-c2ccccc2)cnc1NCc1ccc(-c2ccccc2)cc1.O=C(O)C(=O)O
Second: Cn1c(-c2ccc(Br)cc2)cnc1NCc1ccc(C#N)cc1.O=C(O)C(=O)O
The “hERG current change (%, negative = inhibition) at 10uM” value of the first is higher: -10.4% for the first, -76.6% for the second.

Compared with `Cc1cc(C)cc(C(=O)NC(CC(N)=O)c2ccc(NC3CCCCCCC3)c([N+](=O)[O-])c2)c1` (stereo not drawn), `CCN1CCN(c2ccc(S(=O)(=O)N3CCCCC3)cc2NC(=O)c2cccc(C)c2[N+](=O)[O-])CC1` is lower in “hERG current change (%, negative = inhibition) at 10uM” value: 1.06% for the first, -28.8% for the second.

Compared with `CC(=O)c1c(O)cc(C)oc1=O`, `COc1ccccc1CNC(=O)c1c(O)c2cc(OC)c(OC)cc2[nH]c1=O` is lower in “hERG current change (%, negative = inhibition) at 10uM” value: 25.5% for the first, 6.86% for the second.

Going from `C(=N\Nc1nc(N2CCCC2)nc(N2CCCC2)n1)/c1cccnc1` to `C(=N\Nc1nc(N2CCOCC2)nc(N2CCOCC2)n1)/c1cccnc1`, the “hERG current change (%, negative = inhibition) at 10uM” value falls from 6.33% to -12.1%.

Compared with `FC(F)(F)COc1nc(N/N=C/c2cccnc2)nc(N2CCCCC2c2ccccn2)n1` (stereo not drawn), `OC(C#CCN1CCCC1)(c1ccccc1)c1cccc(F)c1` (stereo not drawn) is higher in “hERG current change (%, negative = inhibition) at 10uM” value: -60.8% for the first, -16.7% for the second.

First: COCCN(CC(=O)NCc1ccc(OC)cc1)C(=O)CCC(=O)Nc1nccs1
Second: COc1ccc(OCCCC(=O)Nc2nncs2)cc1
The “hERG current change (%, negative = inhibition) at 10uM” value of the first is lower: -8.1% for the first, 0.955% for the second.

First: O=S(Cc1cc(Oc2ccccc2)nc(-c2ccccc2)n1)c1ccccc1 (stereo not drawn)
Second: OC(C#CCN1CCCC1)(c1ccccc1)c1ccccc1
The “hERG current change (%, negative = inhibition) at 10uM” value of the first is higher: -7.69% for the first, -28.8% for the second.

First: O=Cc1sc(Nc2ccccc2)nc1Cl
Second: COc1ccccc1C(=O)Nc1nc(-c2cccs2)c(NC(C)=O)s1
The “hERG current change (%, negative = inhibition) at 10uM” value of the first is lower: -13.1% for the first, -7.05% for the second.

Going from `Cc1ccc(S(=O)(=O)N2CCCCC2)cc1NC(=O)c1cc2ccccc2o1` to `CCN1CCN(c2ccc(S(=O)(=O)N3CCCCC3)cc2NC(=O)c2cc3ccccc3o2)CC1`, the “hERG current change (%, negative = inhibition) at 10uM” value falls from -7.85% to -53.7%.

Going from `COc1ccc(N2CCCC2)c(NC(=O)c2ccc([N+](=O)[O-])o2)c1` to `COc1ccc(S(=O)(=O)N2CCCCC2)cc1NC(=O)c1ccc([N+](=O)[O-])o1`, the “hERG current change (%, negative = inhibition) at 10uM” value falls from 14% to -2.81%.

Compared with `CCN1CCN(c2ccc(S(=O)(=O)N3CCCCC3)cc2NC(=O)c2ccc(C)o2)CC1`, `CCN1CCN(c2ccc(S(=O)(=O)N3CCCCC3)cc2NC(=O)c2ccc([N+](=O)[O-])o2)CC1` is lower in “hERG current change (%, negative = inhibition) at 10uM” value: -75.7% for the first, -75.9% for the second.

First: CCN1CCN(c2ccc(S(=O)(=O)N3CCCCC3)cc2NC(=O)c2ccc([N+](=O)[O-])s2)CC1
Second: CCN1CCN(c2ccc(S(=O)(=O)N3CCCCC3)cc2NC(=O)c2sccc2C)CC1
The “hERG current change (%, negative = inhibition) at 10uM” value of the first is lower: -80.6% for the first, -71.4% for the second.

Going from `CCN1CCN(S(=O)(=O)c2ccc(Cl)c(C(=O)Nc3ccccc3N3CCCCC3)c2)CC1` to `O=C(c1ccc(S(=O)(=O)N2CCOCC2)cc1)N1CCN(c2ccccn2)CC1`, the “hERG current change (%, negative = inhibition) at 10uM” value falls from 12.8% to 4.62%.

Going from `CCCn1c(/N=C/c2ccccc2O)nc2ccccc21` to `CCCCC(=O)Nc1ccc2c(c1)nc(CCNC(=O)c1ccco1)n2C`, the “hERG current change (%, negative = inhibition) at 10uM” value falls from 13.6% to -11.1%.

Compared with `Cc1cnc(NC(=O)CN2CCN(c3ccccc3F)CC2)s1.Cl`, `C[C@H]1C=C(C(=O)N2CCN(Cc3ccc4c(c3)OCO4)CC2)O[C@@H](OCc2ccc(CO)cc2)C1` is lower in “hERG current change (%, negative = inhibition) at 10uM” value: 12.2% for the first, -70.7% for the second.

Going from `Cc1ccc(S(=O)(=O)CCC(=O)OCC(=O)NCc2ccc(Cl)cc2)cc1` to `CCOC(=O)[C@@H]1[C@H]2COc3ccc(Br)cc3[C@H]2N2C(=O)N(c3ccc(C)cc3)C(=O)[C@]12C`, the “hERG current change (%, negative = inhibition) at 10uM” value falls from 36.8% to -4.14%.

First: O=C(Nc1ccccc1Cl)NC1(C(=O)N2CCOCC2)CCCCC1
Second: OC(C#CCCN1CCCCC1)(c1ccccc1)C1CCCCC1 (stereo not drawn)
The “hERG current change (%, negative = inhibition) at 10uM” value of the first is higher: 17.5% for the first, -46.3% for the second.

Going from `O=C(O)CN1c2cccc3cccc(c23)S1(=O)=O` to `COc1cc(/C=N/NC(=O)C(=O)NCc2cccnc2)cc(OC)c1OC`, the “hERG current change (%, negative = inhibition) at 10uM” value falls from 32.4% to 5.17%.

First: CC1CCCN1CC#CC(O)(c1ccccc1)c1ccccc1.Cl (stereo not drawn)
Second: OC(C#CCN1CCCCC1)(c1ccccc1)c1ccccc1
The “hERG current change (%, negative = inhibition) at 10uM” value of the first is lower: -60.7% for the first, -24.6% for the second.

Going from `OC(C#CCCN1CCCCC1)(c1ccccc1)c1ccccc1` to `O=C(C1=C[C@@H](C2CCCCC2)C[C@@H](OCc2ccc(CO)cc2)O1)N1CCN(Cc2ccc3c(c2)OCO3)CC1`, the “hERG current change (%, negative = inhibition) at 10uM” value rises from -53.8% to 4.46%.

Going from `Cc1cc(Cl)c2oc(C(=O)N(C)CCCCN3CCOCC3)c(C)c2c1` to `O=C(C1=C[C@@H](C2CC2)C[C@@H](OCCCCO)O1)N1CCN(Cc2ccc3c(c2)OCO3)CC1`, the “hERG current change (%, negative = inhibition) at 10uM” value rises from -46% to -11.1%.

Going from `CC(C)(C)[C@@H]1C=C(C(=O)N2CCN(Cc3ccc4c(c3)OCO4)CC2)O[C@H](OCc2ccc(CO)cc2)C1` to `CC(C)(C)[C@H]1C=C(C(=O)N2CCN(Cc3ccc4c(c3)OCO4)CC2)O[C@@H](OCc2ccc(CO)cc2)C1`, the “hERG current change (%, negative = inhibition) at 10uM” value rises from -35% to -33.7%.

Going from `O=C(C1=C[C@H](C2CCCCC2)C[C@H](OCc2ccc(CO)cc2)O1)N1CCN(Cc2ccc3c(c2)OCO3)CC1` to `O=C(C1=C[C@H](C2CC2)C[C@H](OCc2ccc(CO)cc2)O1)N1CCN(Cc2ccc3c(c2)OCO3)CC1`, the “hERG current change (%, negative = inhibition) at 10uM” value falls from -18.3% to -57.8%.

With `O=C(C1=C[C@H](c2ccc3c(c2)OCO3)C[C@H](OCc2ccc(CO)cc2)O1)N1CCN(Cc2ccc3c(c2)OCO3)CC1` the “hERG current change (%, negative = inhibition) at 10uM” value was -17.2%.

— publication PMC4336329 (PLoS ONE, 2015)
